From PubChem BioAssay
Records with an inconclusive call do not appear. Calls of active or inactive are those of the source.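 Rule for the calls, unless noted: active = normalized viability below 100% at a tested concentration; inactive = the rest.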

Tests used:
[1] = growth inhibition of DIPG glioma cells, dose response, cell-based, SU-DIPG-XVII, MIPE5.0, CellTiter-Glo, qHTS (AID 1347060; cut-off not given, nearly all actives have AC50 up to about 26 µM;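 note: cells exposed to compound for 48 hours before viability readout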); conditions: SU-DIPG-XVII viability, CellTiter-Glo ATP luminescence
[2] = growth inhibition of DIPG glioma cells, dose response, cell-based, JHH-DIPG-1, MIPE4.0, CellTiter-Glo, qHTS (AID 1347062; cut-off not given, nearly all actives have AC50 up to about 27 µM;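 note: cells exposed to compound for two days before readout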); conditions: JHH-DIPG-1 viability, CellTiter-Glo ATP luminescence
[3] = growth inhibition of DIPG glioma cells, dose response, cell-based, SU-DIPG-IV, MIPE4.0, CellTiter-Glo, qHTS (AID 1347063; cut-off not given, nearly all actives have AC50 up to about 30 µM;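 note: compound exposure lasted 48 hours before the viability readout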); conditions: SU-DIPG-IV viability, CellTiter-Glo ATP luminescence
[4] = growth inhibition of DIPG glioma cells, dose response, cell-based, SU-DIPG-XIII, MIPE5.0, CellTiter-Glo, qHTS (AID 1347064; cut-off not given, nearly all actives have AC50 up to about 23 µM;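 note: cells exposed to compound for 48 hours before the viability read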); conditions: SU-DIPG-XIII viability, CellTiter-Glo ATP luminescence
[5] = viability loss in pontine glioma line – cell-based, SU-DIPG-XXV, MIPE5.0, CellTiter-Glo, qHTS, dose response (AID 1347065; cut-off not given, nearly all actives have AC50 up to about 26 µM;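 note: cells exposed to compound for 48 hours before ATP readout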); conditions: CellTiter-Glo ATP luminescence
[6] = sensitizers of A549 cells to miR-34 induction, primary screen, imaging, A549 dox-inducible miR-34, nuclei and caspase counts (AID 1347080;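 active = compounds whose cell count with miR-34 switched on is under 0.7 times the count with it off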); conditions: A549 miR-34 inducible, Hoechst nuclei count, 48 h
[7] = modifiers of HSF1 nuclear foci, imaging, Selleck Cancer Library (AID 1347162; in the data active = plate-normalised HSF1 focus index below about 0.46); conditions: human cells, at 10 µM; SSMD: measured here: HSF1 foci SSMD mean; cell count: measured here: cell number; plate-normalised HSF1 focus index: stronger effect = lower value
[8] = survival rescue of mitochondrial mutant cells in low glucose, primary screen, MELAS cybrids, Rieske KO mouse fibroblasts, CellTiter-Glo (AID 1508586;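 active = mean z-score across replicates of 1.96 or higher in either the MELAS or the Rieske mutant cell line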;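 note: z relative to plate mean and SD of compound and empty wells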)
[9] = ovarian cancer cell viability with rucaparib, profiling panel, oncology-focused library, rucaparib conditional (AID 1508598); conditions: patient-derived ovarian cancer cells, CellTiter-Glo viability, 144 h, stronger effect = lower value
[10] = SU-DIPG-VI glioma cell viability, MIPE4.0 library, CellTiter-Glo luminescence, qHTS (AID 1347066; cut-off not given, nearly all actives have AC50 up to about 30 µM;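 note: cells exposed to compound for 48 hours before readout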); conditions: CellTiter-Glo ATP luminescence
[11] = JHH-DIPG-1 glioma cell viability, MIPE5.0 library, CellTiter-Glo luminescence, qHTS (AID 1347067; cut-off not given, nearly all actives have AC50 up to about 26 µM;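 note: cells exposed to compound for 48 hours before readout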); conditions: JHH-DIPG-1 glioma viability, CellTiter-Glo ATP luminescence
[12] = SU-DIPG-XXV glioma cell viability, MIPE5.0 library, qHTS (AID 1347068; cut-off not given, nearly all actives have IC50 up to about 30 µM;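 note: cells exposed to compound for 48 hours before viability readout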)
[13] = at 0.000305 µM, OCI-C5x cells, with rucaparib 10 µM, 100% = cells with rucaparib alone
[14] = at 0.000305 µM, OCI-C5x cells, without rucaparib
[15] = at 0.000305 µM, OCI-P5x cells, with rucaparib 20 µM, 100% = cells with rucaparib alone
[16] = at 0.000305 µM, OCI-P5x cells, without rucaparib
[17] = at 0.00122 µM, OCI-C5x cells, with rucaparib 10 µM, 100% = cells with rucaparib alone
[18] = at 0.00122 µM, OCI-C5x cells, without rucaparib
[19] = at 0.00122 µM, OCI-P5x cells, with rucaparib 20 µM, 100% = cells with rucaparib alone
[20] = at 0.00122 µM, OCI-P5x cells, without rucaparib
[21] = at 0.00488 µM, OCI-C5x cells, with rucaparib 10 µM, 100% = cells with rucaparib alone
[22] = at 0.00488 µM, OCI-C5x cells, without rucaparib
[23] = at 0.00488 µM, OCI-P5x cells, with rucaparib 20 µM, 100% = cells with rucaparib alone
[24] = at 0.00488 µM, OCI-P5x cells, without rucaparib
[25] = at 0.0195 µM, OCI-C5x cells, with rucaparib 10 µM, 100% = cells with rucaparib alone
[26] = at 0.0195 µM, OCI-C5x cells, without rucaparib
[27] = at 0.0195 µM, OCI-P5x cells, with rucaparib 20 µM, 100% = cells with rucaparib alone
[28] = at 0.0195 µM, OCI-P5x cells, without rucaparib
[29] = at 0.0781 µM, OCI-C5x cells, with rucaparib 10 µM, 100% = cells with rucaparib alone
[30] = at 0.0781 µM, OCI-C5x cells, without rucaparib
[31] = at 0.0781 µM, OCI-P5x cells, with rucaparib 20 µM, 100% = cells with rucaparib alone
[32] = at 0.0781 µM, OCI-P5x cells, without rucaparib
[33] = at 0.313 µM, OCI-C5x cells, with rucaparib 10 µM, 100% = cells with rucaparib alone
[34] = at 0.313 µM, OCI-C5x cells, without rucaparib
[35] = at 0.313 µM, OCI-P5x cells, with rucaparib 20 µM, 100% = cells with rucaparib alone
[36] = at 0.313 µM, OCI-P5x cells, without rucaparib
[37] = at 1.25 µM, OCI-C5x cells, with rucaparib 10 µM, 100% = cells with rucaparib alone
[38] = at 1.25 µM, OCI-C5x cells, without rucaparib
[39] = at 1.25 µM, OCI-P5x cells, with rucaparib 20 µM, 100% = cells with rucaparib alone
[40] = at 1.25 µM, OCI-P5x cells, without rucaparib
[41] = at 5 µM, OCI-C5x cells, with rucaparib 10 µM, 100% = cells with rucaparib alone
[42] = at 5 µM, OCI-C5x cells, without rucaparib
[43] = at 5 µM, OCI-P5x cells, with rucaparib 20 µM, 100% = cells with rucaparib alone
[44] = at 5 µM, OCI-P5x cells, without rucaparib

COc1cc2nccc(Oc3ccc(NC(=O)NC4CC4)c(Cl)c3)c2cc1C(N)=O
2.76: SSMD [7]
active: AC50 [1] 2.09 µM | AC50 [2] 2.35 µM | AC50 [3] 4.69 µM | AC50 [4] 4.68 µM | AC50 [5] 2.35 µM | viability [9, 43] 91.4% | viability [9, 44] 88.9%
5580: cell count ([6]; measured here: total cells with miR-34 induction, stronger effect = lower value)
6600: cell count [7]
inactive: fold change ([6]; stronger effect = lower value, cell number ratio, induced over uninduced) 0.924 | plate-normalised HSF1 focus index [7] 1.14 | z-score ([8]; MELAS cybrid survival, CellTiter-Glo 48 h, stronger effect = higher value) -0.303 | viability [9, 13] 125% | viability [9, 14] 110% | viability [9, 15] 111% | viability [9, 16] 105% | viability [9, 17] 100% | viability [9, 18] 110% | viability [9, 19] 112% | viability [9, 20] 114% | viability [9, 21] 108% | viability [9, 22] 103% | viability [9, 23] 110% | viability [9, 24] 112% | viability [9, 25] 103% | viability [9, 26] 113% | viability [9, 27] 117% | viability [9, 28] 114% | viability [9, 29] 103% | viability [9, 30] 112% | viability [9, 31] 111% | viability [9, 32] 111% | viability [9, 33] 108% | viability [9, 34] 110% | viability [9, 35] 108% | viability [9, 36] 110% | viability [9, 37] 126% | viability [9, 38] 111% | viability [9, 39] 119% | viability [9, 40] 112% | viability [9, 41] 142% | viability [9, 42] 111%
1.21: fold change ([6]; measured here: relative caspase fold change +Dox/-Dox)
6040: cell count ([6]; measured here: total cells without miR-34 induction)
0.105: z-score ([8]; Rieske KO mouse fibroblast survival, CellTiter-Glo 72 h)

CN1CCCN(C(=O)c2cccc(-c3ccc(/C=C4/C(=O)Nc5ccc(Cl)cc54)o3)c2)CC1
active: AC50 [1] 8.33 µM | AC50 [2] 20.9 µM | AC50 [3] 9.35 µM | AC50 [4] 7.42 µM | AC50 [5] 10.5 µM | AC50 [10] 10.5 µM | AC50 [11] 2.35 µM | IC50 [12] 29.5 µM | viability [9, 14] 96.5% | viability [9, 21] 99.3% | viability [9, 25] 90.6% | viability [9, 26] 99.3% | viability [9, 27] 97.1% | viability [9, 35] 100% | viability [9, 36] 94.8% | viability [9, 37] 98% | viability [9, 38] 96.2% | viability [9, 39] 95.1% | viability [9, 40] 93.4% | viability [9, 41] 2.49% | viability [9, 42] 2.79% | viability [9, 43] 1.66% | viability [9, 44] 1.82%
inactive: viability [9, 13] 101% | viability [9, 15] 105% | viability [9, 16] 105% | viability [9, 17] 103% | viability [9, 18] 102% | viability [9, 19] 107% | viability [9, 20] 103% | viability [9, 22] 104% | viability [9, 23] 106% | viability [9, 24] 106% | viability [9, 28] 103% | viability [9, 29] 108% | viability [9, 30] 107% | viability [9, 31] 109% | viability [9, 32] 102% | viability [9, 33] 105% | viability [9, 34] 111%
